Screen size: about 5,500 compounds; about 2,000 (36%) were called active. Another 18% or so got no clear call; they are omitted. No stated cut-off is given here; in the data, active means normalized growth mostly below about 0.91 (no sharp cut-off); inconclusive means no clear call, values can overlap the other calls; inactive means mostly above about 0.92. This is one part of the list.
Assay: chemical genetic growth profiling, strain panel (AID 1159580);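 further: tested at 20 µM; growth read once vehicle control cultures reached saturation at 30 °C; 1 = growth at the plate median or of vehicle wells; lower values mean less growth of the strain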
Details: growth OD

Measured: normalized growth

CC[C@H]1OC(=O)[C@H](C)[C@@H](O[C@H]2C[C@@](C)(OC)[C@@H](O)[C@H](C)O2)[C@H](C)[C@@H](O[C@@H]2O[C@H](C)C[C@H](N(C)C)[C@H]2O)[C@](C)(O)C[C@@H](C)/C(=N/OCOCCOC)[C@H](C)[C@@H](O)[C@]1(C)O
inactive: S. cerevisiae deletion strains, locus YJR075W, strain HOC1, hits give low values 0.989 | S. cerevisiae deletion strains, locus YKL009W, strain mrt4, hits give low values 1.01 | S. cerevisiae deletion strains, locus YKL068W, hits give low values 1 | S. cerevisiae deletion strains, locus YKL085W, strain MDH1 (second series), hits give low values 1 | S. cerevisiae deletion strains, locus YKL085W, strain MDH1, hits give low values 1 | S. cerevisiae deletion strains, locus YKL160W, strain elf1, hits give low values 1.02 | S. cerevisiae deletion strains, locus YKL190W, strain CNB1, hits give low values 1 | S. cerevisiae deletion strains, locus YKR001C, strain vps1, hits give low values 1.01 | S. cerevisiae deletion strains, locus YKR026C, strain gcn3, hits give low values 1 | S. cerevisiae deletion strains, locus YKR091W, strain srl3, hits give low values 1 | S. cerevisiae deletion strains, locus YLL001W, strain dnm1, hits give low values 1.02 | S. cerevisiae deletion strains, locus YLL026W, hits give low values 1.01 | S. cerevisiae deletion strains, locus YLL041C, strain sdh2, hits give low values 1.01 | S. cerevisiae deletion strains, locus YLR027C, strain aat2, hits give low values 1.01 | S. cerevisiae deletion strains, locus YLR039C, strain RIC1, hits give low values 0.968 | S. cerevisiae deletion strains, locus YLR058C, strain SHM2, hits give low values 0.998 | S. cerevisiae deletion strains, locus YLR102C, strain apc9, hits give low values 0.989 | S. cerevisiae deletion strains, locus YLR113W, strain HOG1, hits give low values 0.967 | S. cerevisiae deletion strains, locus YLR221C, strain rsa3, hits give low values 1.01 | S. cerevisiae deletion strains, locus YLR258W, strain gsy2, hits give low values 1.02 | S. cerevisiae deletion strains, locus YLR262C, strain YPT6 (second series), hits give low values 0.989 | S. cerevisiae deletion strains, locus YLR262C, strain YPT6, hits give low values 0.997 | S. cerevisiae deletion strains, locus YLR268W, strain sec22, hits give low values 1.03 | S. cerevisiae deletion strains, locus YLR320W, strain mms22, hits give low values 0.993 | S. cerevisiae deletion strains, locus YLR330W, strain CHS5, hits give low values 1.01 | S. cerevisiae deletion strains, locus YLR342W, strain FKS1 (second series), hits give low values 1.01 | S. cerevisiae deletion strains, locus YLR342W, strain FKS1, hits give low values 1.02 | S. cerevisiae deletion strains, locus YLR357W, strain rsc2, hits give low values 1.05 | S. cerevisiae deletion strains, locus YLR370C, strain arc18, hits give low values 1.01 | S. cerevisiae deletion strains, locus YLR371W, strain rom2, hits give low values 0.972 | S. cerevisiae deletion strains, locus YLR418C, strain cdc73, hits give low values 1.03 | S. cerevisiae deletion strains, locus YML016C, strain PPZ1, hits give low values 1.01 | S. cerevisiae deletion strains, locus YML032C, strain rad52, hits give low values 1.01 | S. cerevisiae deletion strains, locus YML120C, strain ndi1, hits give low values 1.01 | S. cerevisiae deletion strains, locus YML124C, strain tub3, hits give low values 0.999 | S. cerevisiae deletion strains, locus YMR058W, strain fet3, hits give low values 1.01 | S. cerevisiae deletion strains, locus YMR078C, strain ctf18, hits give low values 1.01 | S. cerevisiae deletion strains, locus YMR125W, strain sto1, hits give low values 1.01 | S. cerevisiae deletion strains, locus YMR129W, hits give low values 1.02 | S. cerevisiae deletion strains, locus YMR205C, strain PFK2, hits give low values 0.99 | S. cerevisiae deletion strains, locus YMR223W, strain ubp8, hits give low values 1.03 | S. cerevisiae deletion strains, locus YMR231W, strain pep5, hits give low values 1.01 | S. cerevisiae deletion strains, locus YMR307W, strain GAS1, hits give low values 1.02 | S. cerevisiae deletion strains, locus YNL067W, strain RPL9B, hits give low values 0.986 | S. cerevisiae deletion strains, locus YNL071W, strain lat1, hits give low values 0.955 | S. cerevisiae deletion strains, locus YNL183C, strain NPR1, hits give low values 0.937 | S. cerevisiae deletion strains, locus YNL209W, strain ssb2, hits give low values 1.01 | S. cerevisiae deletion strains, locus YNL233W, strain BNI4, hits give low values 0.977 | S. cerevisiae deletion strains, locus YNL248C, strain rpa49, hits give low values 1.03 | S. cerevisiae deletion strains, locus YNL250W, strain rad50, hits give low values 1.05 | S. cerevisiae deletion strains, locus YNL271C, strain bni1, hits give low values 1.01 | S. cerevisiae deletion strains, locus YNL298W, strain CLA4, hits give low values 1.02 | S. cerevisiae deletion strains, locus YNL307C, strain MCK1, hits give low values 1 | S. cerevisiae deletion strains, locus YNL322C, strain KRE1 (second series), hits give low values 1.01 | S. cerevisiae deletion strains, locus YNR049C, strain mso1, hits give low values 1.01 | S. cerevisiae deletion strains, locus YNR052C, strain pop2, hits give low values 1 | S. cerevisiae deletion strains, locus YOL006C, strain TOP1, hits give low values 0.92 | S. cerevisiae deletion strains, locus YOL012C, strain htz1 1.11 | S. cerevisiae deletion strains, locus YOL147C, strain pex11, hits give low values 1.01 | S. cerevisiae deletion strains, locus YOR001W, strain rrp6, hits give low values 1.01 | S. cerevisiae deletion strains, locus YOR061W, strain CKA2, hits give low values 1 | S. cerevisiae deletion strains, locus YOR069W, strain VPS5, hits give low values 1.01 | S. cerevisiae deletion strains, locus YOR070C, strain gyp1, hits give low values 1 | S. cerevisiae deletion strains, locus YOR080W, strain dia2, hits give low values 1.02 | S. cerevisiae deletion strains, locus YOR083W, strain WHI5, hits give low values 1.02 | S. cerevisiae deletion strains, locus YOR106W, strain vam3, hits give low values 1.03 | S. cerevisiae deletion strains, locus YOR136W, strain idh2, hits give low values 1.02 | S. cerevisiae deletion strains, locus YOR144C, strain elg1, hits give low values 1 | S. cerevisiae deletion strains, locus YOR184W, strain ser1, hits give low values 1.01 | S. cerevisiae deletion strains, locus YOR231W, strain MKK1, hits give low values 0.988 | S. cerevisiae deletion strains, locus YOR265W, strain rbl2, hits give low values 1.01 | S. cerevisiae deletion strains, locus YOR270C, strain vph1, hits give low values 1.01 | S. cerevisiae deletion strains, locus YOR290C, strain snf2, hits give low values 1.01 | S. cerevisiae deletion strains, locus YOR316C, strain cot1, hits give low values 0.994 | S. cerevisiae deletion strains, locus YPL051W, strain arl3, hits give low values 1.01 | S. cerevisiae deletion strains, locus YPL055C, strain LGE1, hits give low values 0.988 | S. cerevisiae deletion strains, locus YPL078C, strain atp4, hits give low values 1.01 | S. cerevisiae deletion strains, locus YPL106C, strain sse1, hits give low values 1.04 | S. cerevisiae deletion strains, locus YPL240C, strain hsp82, hits give low values 1.01 | S. cerevisiae deletion strains, locus YPL241C, strain CIN2, hits give low values 1 | S. cerevisiae deletion strains, locus YPL256C, strain CLN2, hits give low values 0.994 | S. cerevisiae deletion strains, locus YPR119W, strain clb2, hits give low values 0.989 | S. cerevisiae deletion strains, locus YPR141C, strain kar3, hits give low values 1.01 | S. cerevisiae deletion strains, locus YPR163C, strain tif3, hits give low values 1 | S. cerevisiae deletion strains, locus YPR167C, strain met16, hits give low values 1.01 | S. cerevisiae deletion strains, strain wtn01, hits give low values 1.02 | S. cerevisiae strains, strain wild type, hits give low values 1.01

Reference: PubChem BioAssay AID1159580 (chemical genetic matrix, 2015)
